Source: PubChem BioAssay
For some assays here: Entries with a potency or affinity are not part of this list. Active and inactive are the calls of the source. Unless noted, no rule for the calls is given here.

Columns and labels:
[1] = antimalarial activity against Dd2 strain (AID 2302;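 active = growth inhibition above 50% at the single 2 µM test dose, taken to imply half-maximal potency below 2 µM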;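 also: 0% = DMSO untreated growth and 100% = chloroquine plus artemisinin killed control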); conditions: P. falciparum Dd2 in RBCs, LDH growth readout, 72 h; at 2 µM; active compounds read high
[2] = human hepatoma cell viability loss – ATP luminescence, cytotoxicity control for P. falciparum antimalarial project, primary screen (AID 2303;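 active = inhibition above 50%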;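 also: 0% = DMSO wells and 100% = digitonin-killed cells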); conditions: HepG2 viability, 24-48 h, at 10 µM, active compounds read high
[3] = target: L-lactate dehydrogenase (Plasmodium falciparum (isolate CDC / Honduras)) (UniProt Q27743); assay: PfLDH activity inhibition – cell lysate, 3D7 strain, counter-screen for P. falciparum growth inhibition project (AID 2304);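 also: 0% = vehicle and 100% = reference inhibitor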; conditions: P. falciparum 3D7 crude extract, LDH APAD/NBT absorbance; at 2 µM; active compounds read high
[4] = inhibition of 3D7 malaria parasite growth – strain 3D7 (AID 2306);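 also: 0% = DMSO wells and 100% = chloroquine plus artemisinin control wells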; conditions: P. falciparum 3D7 erythrocytic growth, LDH absorbance, 72 h; at 2 µM; active compounds read high
[5] = target: Calcium-dependent protein kinase 1 (Plasmodium falciparum (isolate 3D7)) (UniProt P62344); assay: PfCDPK1 kinase inhibitors, biochemical, TCAMS library (AID 1159585; cut-off not given, nearly all actives have IC50 up to about 0.98 µM;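 also: inhibitors leave more ATP so luminescence rises with inhibition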); conditions: recombinant PfCDPK1, Kinase-Glo ATP depletion luminescence
[6] = target: Plasmodium falciparum protein kinase 6 (PK6, PF3D7_1337100) (UniProt Q8IDW1); assay: PfPK6 kinase inhibitors, biochemical, TCAMS library (AID 1159586); conditions: recombinant PfPK6, Kinase-Glo ATP depletion luminescence
[7] = target: Protein kinase 7 (PK7), Plasmodium falciparum 3D7 (PF3D7_0213400) (UniProt Q7YTF7); assay: inhibition of Plasmodium PK7 catalytic activity – biochemical, TCAMS antimalarial set, Kinase-Glo luminescence (AID 1159587); conditions: recombinant PfPK7, Kinase-Glo ATP depletion luminescence
[8] = target: Calcium-dependent protein kinase 4 (Plasmodium falciparum (isolate 3D7)) (UniProt Q8IBS5); assay: PfCDPK4 kinase inhibitors, biochemical, TCAMS library (AID 1159588; cut-off not given, nearly all actives have IC50 up to about 0.91 µM); conditions: recombinant PfCDPK4, Kinase-Glo ATP depletion luminescence
Chain of Calcium-dependent protein kinase 4 (Plasmodium falciparum (isolate 3D7)) (Q8IBS5 whole entry, looked up): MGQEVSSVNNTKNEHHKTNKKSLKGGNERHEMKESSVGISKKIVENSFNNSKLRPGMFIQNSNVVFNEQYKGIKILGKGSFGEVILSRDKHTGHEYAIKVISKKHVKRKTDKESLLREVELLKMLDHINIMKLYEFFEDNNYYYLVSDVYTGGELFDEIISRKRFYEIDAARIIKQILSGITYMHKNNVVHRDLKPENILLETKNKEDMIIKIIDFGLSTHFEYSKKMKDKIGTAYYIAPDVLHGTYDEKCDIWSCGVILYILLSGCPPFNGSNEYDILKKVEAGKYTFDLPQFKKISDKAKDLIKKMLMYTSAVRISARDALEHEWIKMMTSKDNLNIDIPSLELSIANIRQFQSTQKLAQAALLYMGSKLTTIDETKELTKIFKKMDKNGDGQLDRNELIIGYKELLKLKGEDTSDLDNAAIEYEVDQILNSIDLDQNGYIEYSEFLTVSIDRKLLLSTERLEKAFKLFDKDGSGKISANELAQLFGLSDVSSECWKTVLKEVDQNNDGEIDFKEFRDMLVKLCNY

Chain of Calcium-dependent protein kinase 1 (Plasmodium falciparum (isolate 3D7)) (P62344 whole entry, looked up): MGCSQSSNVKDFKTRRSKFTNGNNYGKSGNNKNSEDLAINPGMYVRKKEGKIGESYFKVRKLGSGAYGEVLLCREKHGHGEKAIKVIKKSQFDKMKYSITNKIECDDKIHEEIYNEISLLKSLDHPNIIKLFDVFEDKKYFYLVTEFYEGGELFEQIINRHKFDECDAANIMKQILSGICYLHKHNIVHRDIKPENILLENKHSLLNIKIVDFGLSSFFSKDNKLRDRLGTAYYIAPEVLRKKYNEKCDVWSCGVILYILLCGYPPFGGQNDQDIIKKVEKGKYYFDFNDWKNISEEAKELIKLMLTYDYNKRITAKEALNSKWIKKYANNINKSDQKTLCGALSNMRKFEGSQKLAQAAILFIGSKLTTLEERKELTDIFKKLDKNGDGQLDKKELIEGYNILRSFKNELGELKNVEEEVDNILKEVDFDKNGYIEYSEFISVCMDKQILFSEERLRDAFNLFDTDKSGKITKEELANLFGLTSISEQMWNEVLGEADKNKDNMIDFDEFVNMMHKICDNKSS
Chain of L-lactate dehydrogenase (Plasmodium falciparum (isolate CDC / Honduras)) (Q27743 whole entry, looked up): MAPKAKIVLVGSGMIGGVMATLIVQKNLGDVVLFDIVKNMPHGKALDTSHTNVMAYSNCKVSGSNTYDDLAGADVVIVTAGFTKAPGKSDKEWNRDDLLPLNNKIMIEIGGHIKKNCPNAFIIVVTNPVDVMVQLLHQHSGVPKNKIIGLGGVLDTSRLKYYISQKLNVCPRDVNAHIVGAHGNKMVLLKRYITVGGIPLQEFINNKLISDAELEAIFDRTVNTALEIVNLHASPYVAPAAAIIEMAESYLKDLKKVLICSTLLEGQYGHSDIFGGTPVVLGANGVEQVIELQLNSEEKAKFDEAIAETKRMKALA
Chain of Protein kinase 7 (PK7), Plasmodium falciparum 3D7 (PF3D7_0213400) (Q7YTF7 1-343): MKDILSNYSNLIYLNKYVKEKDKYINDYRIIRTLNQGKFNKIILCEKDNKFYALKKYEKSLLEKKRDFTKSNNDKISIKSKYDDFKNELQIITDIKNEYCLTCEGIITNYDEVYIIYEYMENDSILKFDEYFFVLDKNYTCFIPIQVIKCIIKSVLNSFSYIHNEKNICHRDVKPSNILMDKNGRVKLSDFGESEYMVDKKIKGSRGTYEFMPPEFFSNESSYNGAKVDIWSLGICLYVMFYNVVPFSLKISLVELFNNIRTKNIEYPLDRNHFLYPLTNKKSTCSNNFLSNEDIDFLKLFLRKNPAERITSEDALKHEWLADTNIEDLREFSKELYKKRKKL
Chain of Plasmodium falciparum protein kinase 6 (PK6, PF3D7_1337100) (Q8IDW1 1-305): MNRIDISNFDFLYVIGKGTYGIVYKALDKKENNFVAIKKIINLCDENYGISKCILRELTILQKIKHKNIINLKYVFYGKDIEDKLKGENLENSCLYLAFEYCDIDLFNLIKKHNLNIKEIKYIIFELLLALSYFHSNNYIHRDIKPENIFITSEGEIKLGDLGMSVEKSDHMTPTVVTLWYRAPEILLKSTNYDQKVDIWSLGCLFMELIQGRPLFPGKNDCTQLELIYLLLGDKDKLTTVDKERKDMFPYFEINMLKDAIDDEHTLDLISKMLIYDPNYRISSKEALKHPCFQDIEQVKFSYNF

Cc1ccn2c(N(Cc3ccccc3)C(=O)c3ccc(Cl)c(Cl)c3)c(-c3ccccc3)nc2c1
active: growth inhibition [4] 95%
inactive: growth inhibition [1] -5% | inhibition [2] -20% | inhibition [3] -7% | outcome [5] | outcome [6] | outcome [7] | outcome [8]

Fc1ccc2c(NN=CC=Cc3ccccc3)ccnc2c1
active: growth inhibition [1] 98% | growth inhibition [4] 101%
inactive: inhibition [2] -2% | inhibition [3] -3% | outcome [5] | outcome [6] | outcome [7] | outcome [8]

CCCCCNc1ccnc2cc(Cl)ccc12
active: growth inhibition [1] 99% | growth inhibition [4] 97%
inactive: inhibition [2] 12% | inhibition [3] -2% | outcome [5] | outcome [6] | outcome [7] | outcome [8]

Cc1cccc(C)c1NC1=NC(=S)N(c2cccc(Cl)c2)C12CCC(C(C)(C)C)CC2 (stereo unspecified)
active: growth inhibition [1] 53% | growth inhibition [4] 87%
inactive: inhibition [2] 4% | inhibition [3] -14% | outcome [5] | outcome [6] | outcome [7] | outcome [8]

Cn1nc(C(F)(F)F)c(-c2ccc(F)cc2)c1NC(=O)Nc1ccccc1
active: growth inhibition [1] 99% | growth inhibition [4] 101%
inactive: inhibition [2] 3% | inhibition [3] 6% | outcome [5] | outcome [6] | outcome [7] | outcome [8]

CCOc1c(CNCCCNc2nc3ccccc3[nH]2)cc(Br)cc1OC
inactive: growth inhibition [1] 0% | inhibition [2] 29% | inhibition [3] 2% | outcome [5] | outcome [6] | outcome [7] | outcome [8]
active: growth inhibition [4] 99%

O=C(Nc1ccc(SC(F)(F)F)cc1)Nc1ccnc2ccccc12
active: growth inhibition [4] 95%
inactive: growth inhibition [1] 42% | inhibition [2] 26% | inhibition [3] -2% | outcome [5] | outcome [6] | outcome [7] | outcome [8]

COc1ccc(-c2ccc(NC(=O)c3ccc(C#N)cc3)cc2)cc1CN1CCCC1
inactive: inhibition [2] 40% | inhibition [3] 5% | outcome [5] | outcome [6] | outcome [7] | outcome [8]
active: growth inhibition [1] 51% | growth inhibition [4] 95%

CC(C)C(=O)ONC1=NC(C)(C)N(OCCCOc2cc(Cl)c(Cl)cc2Cl)C(NOC(=O)C(C)C)=N1
inactive: inhibition [3] -9% | outcome [5] | outcome [6] | outcome [7] | outcome [8]
active: growth inhibition [1] 93% | inhibition [2] 64% | growth inhibition [4] 92%

CCc1cn(C)c2c(N3CCCC3=O)cc(C(=O)N[C@@H](Cc3ccccc3)[C@H](O)CNC(C)(C)c3cccc(OC)c3)cc12
inactive: inhibition [2] 9% | inhibition [3] -1% | outcome [5] | outcome [6] | outcome [7] | outcome [8]
active: growth inhibition [1] 99% | growth inhibition [4] 95%

O=C(NCCc1cccc(Cl)c1Cl)c1ccc(N2CCN(c3ccncc3)CC2)nc1
inactive: inhibition [2] 38% | inhibition [3] 2% | outcome [5] | outcome [6] | outcome [7] | outcome [8]
active: growth inhibition [1] 79% | growth inhibition [4] 101%

CNc1ccc(CNCc2cccc(-c3ccc(-c4nc5c(C)cccc5[nH]4)s3)c2)cc1
active: growth inhibition [1] 88% | growth inhibition [4] 101%
inactive: inhibition [2] 23% | inhibition [3] -2% | outcome [5] | outcome [6] | outcome [7] | outcome [8]

COc1ccc(-c2ccc(NC(=O)c3cccc(Cl)c3)cc2)cc1CN1CCCN(C)CC1
active: growth inhibition [1] 50% | growth inhibition [4] 95%
inactive: inhibition [2] 48% | inhibition [3] 8% | outcome [5] | outcome [6] | outcome [7] | outcome [8]

COc1ccc(Nc2nccc(-c3cccc(NC(=O)c4cc5cc(F)ccc5[nH]4)c3)n2)cc1
active: growth inhibition [4] 92%
inactive: growth inhibition [1] 37% | inhibition [2] 3% | inhibition [3] 5% | outcome [5] | outcome [6] | outcome [7] | outcome [8]

CCN(CC)CCN(Cc1ccc(-c2ccc(C(F)(F)F)cc2)cc1)C(=O)Cn1c(CCc2ccc(F)c(F)c2F)nc(=O)c2ccc(F)cc21
active: growth inhibition [4] 98%
inactive: growth inhibition [1] 46% | inhibition [2] 19% | inhibition [3] -1% | outcome [5] | outcome [6] | outcome [7] | outcome [8]

O=C(NCCc1ccccc1)N(Cc1ccccc1-c1cccc(CNC2CCCC2)c1)C1CCN(Cc2ccccc2)CC1
active: growth inhibition [1] 87% | growth inhibition [4] 95%
inactive: inhibition [2] 31% | inhibition [3] 5% | outcome [5] | outcome [6] | outcome [7] | outcome [8]

N#Cc1ccc2c(c1)CCN(CCC1CCC(NC(=O)Nc3ccncc3)CC1)C2 (stereo unspecified)
active: growth inhibition [4] 85%
inactive: growth inhibition [1] 3% | inhibition [2] 6% | inhibition [3] -4% | outcome [5] | outcome [6] | outcome [7] | outcome [8]

CCNC(=O)c1ccc2c(c1)c(C)c(C)n2Cc1ccc(F)cc1
inactive: inhibition [2] 25% | inhibition [3] -1% | outcome [5] | outcome [6] | outcome [7] | outcome [8]
active: growth inhibition [1] 91% | growth inhibition [4] 93%

COc1ccc2c(OC)c(CNCCCCCCNCc3ccc4cc(OC)ccc4c3OC)ccc2c1
active: inhibition [2] 100% | growth inhibition [4] 98%
inactive: growth inhibition [1] 49% | inhibition [3] 4% | outcome [5] | outcome [6] | outcome [7] | outcome [8]

CCCCN(CCCC)C(=Nc1cccc(Cl)c1Cl)Nc1ccc(C#N)cc1O
active: growth inhibition [1] 69% | growth inhibition [4] 89%
inactive: inhibition [2] 4% | inhibition [3] -6% | outcome [5] | outcome [6] | outcome [7] | outcome [8]

CCc1c(C(=O)NC2CCC(N3CCC(c4ccccc4C)CC3)CC2)[nH]c2ccc(Br)cc12 (stereo unspecified)
active: growth inhibition [1] 99% | inhibition [2] 81% | growth inhibition [4] 101%
inactive: inhibition [3] -5% | outcome [5] | outcome [6] | outcome [7] | outcome [8]

O=C(NCCN1CCCC1)N1CCCN(c2ncnc3cc(-c4ccc(F)cc4)sc23)CC1
inactive: growth inhibition [1] 19% | inhibition [2] 5% | inhibition [3] 5% | outcome [5] | outcome [6] | outcome [7] | outcome [8]
active: growth inhibition [4] 81%

CN(C)CCCn1cncc1-c1ccc2ncnc(Nc3ccc(OCc4ccccc4)cc3)c2c1
inactive: inhibition [2] 37% | inhibition [3] 2% | outcome [5] | outcome [6] | outcome [7] | outcome [8]
active: growth inhibition [1] 101% | growth inhibition [4] 101%

CC(C)C[C@H](NC(=O)c1cc2ccccc2s1)C(=O)N[C@H]1CCN(Cc2ccc(OC[C@@H]3CCCN3C)c3ccccc23)C1
inactive: inhibition [3] -2% | outcome [5] | outcome [6] | outcome [7] | outcome [8]
active: growth inhibition [1] 93% | inhibition [2] 69% | growth inhibition [4] 101%

N#Cc1cccc(NC(=O)Nc2ccc3c(c2)CN(Cc2c[nH]c4ncccc24)C3)c1
inactive: growth inhibition [1] 12% | inhibition [2] 0% | inhibition [3] 5% | outcome [5] | outcome [6] | outcome [7] | outcome [8]
active: growth inhibition [4] 99%

COc1ccc(Cl)cc1N1CCN(CCCNC(=O)c2ccc(-c3nc4ccncc4[nH]3)c(Br)c2)CC1
inactive: growth inhibition [1] 15% | inhibition [2] 5% | inhibition [3] 4% | outcome [5] | outcome [6] | outcome [7] | outcome [8]
active: growth inhibition [4] 86%

COC(=O)C(C)(C)Cc1c(SC(C)(C)C)c2cc(C(C)C)ccc2n1Cc1ccc(Cl)cc1
inactive: inhibition [2] -9% | inhibition [3] 0% | outcome [5] | outcome [6] | outcome [7] | outcome [8]
active: growth inhibition [1] 96% | growth inhibition [4] 96%

Cc1nn(C)cc1C(C)Nc1nncc(-c2ccc(C(F)(F)F)cc2)n1 (stereo unspecified)
inactive: inhibition [2] -3% | inhibition [3] -5% | outcome [5] | outcome [6] | outcome [7] | outcome [8]
active: growth inhibition [1] 99% | growth inhibition [4] 100%

CCOc1ccc(-c2nonc2NC(=O)c2ccccc2Cl)cc1OCC
inactive: inhibition [2] 3% | inhibition [3] 4% | outcome [5] | outcome [6] | outcome [7] | outcome [8]
active: growth inhibition [1] 100% | growth inhibition [4] 101%

CCC(C)NC(=O)Cn1c2ncccc2c(=O)n1-c1ccc(C)cc1 (stereo unspecified)
active: growth inhibition [1] 63% | growth inhibition [4] 95%
inactive: inhibition [2] 4% | inhibition [3] 4% | outcome [5] | outcome [6] | outcome [7] | outcome [8]

Cc1nc(-c2ccc(-c3ccc(NC(=O)Nc4ccc(I)c(OCCN(C)C)c4)cc3)c(C)c2)no1
active: growth inhibition [1] 92% | growth inhibition [4] 101%
inactive: inhibition [2] 47% | inhibition [3] 2% | outcome [5] | outcome [6] | outcome [7] | outcome [8]

Cc1cc2nc(-c3ccc(C(=O)NC4CCN(Cc5ccccc5)CC4)s3)[nH]c2cc1C
active: growth inhibition [1] 82% | growth inhibition [4] 99%
inactive: inhibition [2] 33% | inhibition [3] 1% | outcome [5] | outcome [6] | outcome [7] | outcome [8]

CS(=O)(=O)Nc1cccc(-c2cnc3[nH]cc(-c4ccc(C(=O)O)c(F)c4)c3c2)c1
inactive: inhibition [2] 27% | inhibition [3] 5% | outcome [5] | outcome [6] | outcome [7] | outcome [8]
active: growth inhibition [1] 76% | growth inhibition [4] 99%

CCOc1ccc(C(=O)Nc2cc(Br)c3c(c2)CNCC3)cc1C(F)(F)F
inactive: growth inhibition [1] 22% | inhibition [2] 15% | inhibition [3] 6% | outcome [5] | outcome [6] | outcome [7] | outcome [8]
active: growth inhibition [4] 98%

O=C(Nc1nccs1)c1cc(-c2cccnc2)nc2ccc(Br)cc12
inactive: inhibition [2] 7% | inhibition [3] 5% | outcome [5] | outcome [6] | outcome [7] | outcome [8]
active: growth inhibition [1] 79% | growth inhibition [4] 100%

CC(=O)N(C)c1cccc(C(=O)Nc2cccc(-c3ccc(-c4nc5ccc(C(F)(F)F)cc5[nH]4)cc3)c2)c1
inactive: growth inhibition [1] 31% | inhibition [3] -2% | outcome [5] | outcome [6] | outcome [7] | outcome [8]
active: inhibition [2] 63% | growth inhibition [4] 90%

O=c1cc(NCCCNCc2[nH]c3cc(Cl)ccc3c2Cl)[nH]c2ccccc12
active: growth inhibition [4] 91%
inactive: growth inhibition [1] 1% | inhibition [2] 5% | inhibition [3] -2% | outcome [5] | outcome [6] | outcome [7] | outcome [8]
